The values that follow come from ChEMBL document CHEMBL4513141, “CO-ADD screening of NIH (USA) - Clinical Collection” (2021).

Results with a measured potency or affinity are listed apart.

The test concerns Escherichia coli. The settings on record: Concentration 20 uM; ASSAY_TEST Inhibition of Bacterial Growth; detection method Absorption (OD600); MEDIA CAMHB; plate type 384well; NBS; CORNING #3640; time 18 hr.
Broadly, the Inhibition is the relative decrease from the control value, in per cent. `O=C1CN(/N=C/c2ccc(-c3ccc([N+](=O)[O-])cc3)o2)C(=O)[N-]1.[Na+]` [DANTROLENE SODIUM]: the Inhibition is listed as -9.64%.
With `O.OC[C@H]1O[C@@H](n2cnc3c(NC4CCCC4)nc(Cl)nc32)[C@@H](O)C1O` (stereo not given in full), the Inhibition is -5.97%.
Under `CCN(CC)CCNC(=O)c1cc(Cl)c(N)cc1OC.Cl` stands -6.93%.
For `CC(=O)O.CNC(=N)NCCC[C@H](N)C(=O)O` [TILARGININE ACETATE], the Inhibition came out at 6.22%.
Under `Cn1ccnc1S` [METHIMAZOLE] stands 5.86%.
